High-throughput results (PubChem BioAssay)
Abeta yeast res – compounds reversing amyloid beta toxicity in yeast; AID 1347071; hit rate 0.063% among 410,000; yeast expressing A-beta42, growth rescue, OD600, 48 h; response scale: 0% DMSO, 100% iron-clioquinol control; Potency, µM (top dose mostly 46.1 µM), hits mostly activators; note: nearly all actives have a fitted effect of over 55% in size
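Yeast growth medium received pinned compounds, then yeast cells expressing toxic A-beta were added; plates incubated at 30 C for 48 hr. Growth read as absorbance at 600 nm, normalized to DMSO and equimolar FeCl3 plus clioquinol controls.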
TDP43 rescue – TDP-43 toxicity inhibition in yeast. hit rate 1.8% among 410,000. TDP-43 expressing yeast growth rescue, BacTiter-Glo, 24 h. Potency, µM (doses to about 46.1 µM), most hits filed as activators; note: nearly all actives have a fitted effect of over 50% in size
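Galactose-induced TDP-43 yeast, OD600=0.02, compound pinned; 24 hr, 30 deg C; BacTiter-Glo luminescence for growth. Inhibitors of TDP-43 toxicity read as activators.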
aSyn rescue – rescues yeast growth from alpha-synuclein toxicity | Yeast expressing alpha-synuclein, growth rescue, BacTiter-Glo, 24 h | Potency, µM (titrated, usually from 46.1 µM), actives largely listed as activators | hit rate 0.14% among 370,000 | AID 652106; note: nearly all actives have a fitted effect of over 65% in size
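Screening used galactose-induced yeast with toxic alpha-synuclein levels, exposed to compound for 24 hr at 30 deg C. Cell growth, read with BacTiter-Glo luminescence, gave the measured signal.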
FUS suppressor – rescues growth of FUS-expressing yeast; AID 1347120; S. cerevisiae FUS-expressing, growth rescue, OD600, 24 h; Potency, µM (highest dose often 76.6 µM), most hits filed as activators; hit rate 0.24% among 390,000; note: nearly all actives have a fitted effect of over 55% in size
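FUS-expressing yeast, raffinose-pregrown, induced in 2% galactose minimal medium at OD 0.005; compounds in a dilution series, 24hr at 30C. Growth restoration read as absorbance at 600 nm. CP55940 positive control, DMSO negative.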
A number is an active result; n = inactive; u = inconclusive; x = no result given; [ ] = another dose, or the depositor's remark. In the library only some 2.1% were active in any assay of this set; here they are far more common. Calls come from the whole dose curve; as a rule, active = well fitted curve in the direction sought with a large enough effect; inconclusive = small, poorly fitted or top-dose-only effect, or another doubt; inactive = no such curve, though single readings can be large; an effect the other way counts as inactive or inconclusive.

SMILES	Abeta yeast res	TDP43 rescue	aSyn rescue	FUS suppressor
COc1ccc(-c2nc(CNS(=O)(=O)c3ccc(C)cc3)cs2)cc1	n	n	x	n
CC(=O)c1sc(NC(=O)c2ccc(Br)o2)nc1C	n	11µM	n	n
C/C(=N\OCC(=O)OCC(=O)NC(=O)c1ccc(OC(F)F)cc1)c1ccc2c(c1)OCO2	n	n	n	n
COc1ccc(C)cc1NC(=O)c1nn(-c2ccccc2)cc1OC	n	16µM	n	n
CCCCS(=O)(=O)c1oc(-c2cccs2)nc1S(=O)(=O)c1ccc(F)cc1	n	22µM	x	n
ON=C1c2ccccc2-c2ccc(Br)cc21	n	3.16µM	n	x
N#Cc1ccc(Cn2c(-c3ccc(F)cc3)noc2=O)cc1	n	x	n	n
Cc1cc(C)cc(N(CC(=O)NC2CCC(C)CC2)S(=O)(=O)c2ccccc2)c1 (stereo not drawn)	x	x	x	n
Cc1ccc(C(=O)N2CCC(C(=O)c3c(C)cc(C)cc3C)CC2)cc1	n	18µM	n	u
COC(=O)c1cccc(CN2C(=O)SC(Nc3ccc(C)cc3)C2=O)c1 (stereo not drawn)	u	n	n	n
COc1nnc(-c2ccc(N3CCCCC3)c(NC(=O)C3CCCCC3)c2)c2ccccc12	n	n	n	x
O=C(NCCc1ccccc1)C1C(=O)Nc2ccccc2C(=O)N1C1CCCCC1 (stereo not drawn)	n	u	13µM	n
COc1ccc(CN2C(=O)c3ccccc3C2=O)cc1C(=O)Nc1ccccc1N1CCOCC1	n	17.8µM	u	n
Cc1ccc(C(=O)Nn2c(C)nc3ccccc3c2=O)cc1C	n	11µM	n	n
Cc1ccc(Nc2c(-c3ccc(C)o3)nc3ccccn23)cc1	x	x	n	x
Cc1ccnc(NC(=O)c2ccc([N+](=O)[O-])s2)c1	n	8.91µM	n	n
N#C/C(=C(/O)COC(=O)Cc1c[nH]c2ccccc12)c1nc2ccccc2[nH]1	u	n	n	35µM
O=C1NC[C@H](c2ccccc2)OC(=O)[C@@H](Cc2ccc(F)cc2)CC/C=C/C[C@H]1CC(=O)N(CCO)Cc1ccccc1	n	n	n	u
CCc1ccc2oc(-c3ccc(NC(C)=O)cc3)nc2c1	n	3.55µM	n	n
O=c1oc(-c2cccs2)nc2sc3c(c12)CCCC3	n	n	n	n
CCOC(=O)CCCCN(Cc1ccccc1F)S(=O)(=O)c1ccc(F)c(C(=O)Nc2cc(Cl)cc(Cl)c2)c1	n	n	x	n
O=C(O)COc1ccccc1/C=N/NC(=O)CSc1nc2ccccc2n1Cc1ccccc1Cl	n	n	n	n
O=C(Nc1ccccc1Cl)c1cccs1	n	u	n	n
CC1CCCN(C(=O)c2cc3c(Cl)nc4ccccc4c3s2)C1 (stereo not drawn)	n	20µM	x	n
CCCCNC(=O)c1cccc(-n2cnc3cccnc32)c1C	n	n	x	n
SMILES	Abeta yeast res	TDP43 rescue	aSyn rescue	FUS suppressor
COc1ccc(S(=O)(=O)N2CCOCC2)cc1	x	x	n	x
COCCNc1nc2cc(-c3ccc(C)cc3)sc2c(=O)n1C	n	11.2µM	n	n
CS(=O)(=O)Nc1ccccc1C(=O)OCC(=O)N1CCC(c2ccccc2)=N1	n	25µM	n	u
OC(c1ccccc1)c1nc(/C=C/c2ccccc2)cs1 (stereo not drawn)	n	14.1µM	n	n
O=C(CCNc1ccc(Cl)cc1)c1cccs1	n	n	n	n
COc1ccc(Cl)cc1NS(=O)(=O)c1ccc(OC)c(OC)c1	n	n	n	n
O=C1C=C(c2ccc(O)cc2)C[C@@H](c2ccc3c(c2)OCO3)C1	n	n	n	n
Cc1ccc(NC(=O)c2ccc(-n3nncc3-c3ccccc3)cc2)cc1	x	x	n	x
COc1ccc(CNC(=O)CCSCc2cccc(F)c2)cc1	n	10µM	n	n
CC(C)c1c(C(=O)N/N=C/c2ccc3c(c2)OCO3)nnn1-c1nonc1N	n	n	n	n
CC1(C)CCC[C@]2(C)[C@H]3Cc4cc(O)ccc4O[C@]3(C)CC[C@@H]12	n	n	n	n
CCOC(=O)CC(NS(=O)(=O)c1ccc2[nH]c3c(c2c1)CCCC3)c1ccccc1Cl (stereo not drawn)	n	20µM	16µM	u
C#CCN(C[C@H]1[C@H](OC(=O)NCc2ccco2)[C@H](OC(=O)NCc2ccco2)C[C@H]2C(=O)N(c3ccccc3)C(=O)[C@@H]12)S(=O)(=O)c1ccc(C)cc1	n	n	n	16µM
CCCCNC(=S)N1CCC(Cc2ccccc2)CC1	18µM	n	n	n
O=C(O)CCC(=O)N1CCN(c2ncccc2C(F)(F)F)CC1	n	n[1.82 µM]	n	n
C[C@@H]1COC(=O)[C@H](NC(=O)OCC2c3ccccc3-c3ccccc32)C/C=C\C[C@@H](CC(=O)N(CCO)Cc2ccccc2)C(=O)N1	n	n	n	n
Cc1nc([N+](=O)[O-])cn1CC(O)c1ccc2c(c1)OCCCO2 (stereo not drawn)	x	x	n	x
CCOc1ccc(NC(=O)c2ccc3c(c2)CCN3S(C)(=O)=O)cc1	n	u	n	n
NC(=O)c1oc2ccccc2c1NC(=O)CCc1ccccc1	n	11µM	n	n
O=C(NCc1ccccc1)c1nc(S(=O)(=O)Cc2ccccc2)ncc1Cl	n	10µM	n	n
O=C(NC(=S)NCCc1ccc(Cl)cc1)c1ccco1	u	14.1µM	n	n
O=C(CCl)N(c1ccccc1)c1ccccc1	n	17.8µM	n	n
CCc1ccccc1N(C)C(=O)c1cn(-c2cccc(OC)c2)c(=O)c2ccccc12	n	20µM	x	n
CC1CCN(C(=S)c2ccc(N(C)C)cc2)CC1	13µM	n[1.82 µM]	n	n
CCCCN(CCCC)c1ncnc2c1cnn2-c1cccc(C)c1	n	n	x	n
O=C(/C=C/c1ccc(Br)cc1)NC(=S)NNC(=O)c1ccco1	n	5.6µM	22µM	n
